Results published in PubChem BioAssay AID504339 (National Center for Advancing Translational Sciences (NCATS), 2011).
“And” between values parts separate entries of the source, which are not always exact repeats. Identical values can stand only once. The campaign covered roughly 390,000 compounds. About 17,000 (4.4%) were called active. A call without a number means that no potency is given here. Inconclusive results (about 8%) are left out. Calls follow the shape of the dose curve; as a rule, active = well fitted inhibition curve with a large enough effect; inconclusive = small, poorly fitted or top-dose-only effect; inactive = no such curve, though single readings can be large or run the other way. Many of the other results were omitted from the sample, so actives are more common in it than they were. A structure can be active in one record and inactive in another.

molecular target: Lysine-specific demethylase 4A (Homo sapiens) (UniProt O75164); assay: qHTS Assay for Inhibitors of JMJD2A-Tudor Domain; conditions: AlphaScreen JMJD2A-Tudor / H3K4me3 peptide binding; series mostly up to 114 µM; also: nearly all actives have a fitted effect of over 50% in size
Potency is read from the fitted curve at half-maximal effect.

Chain of Lysine-specific demethylase 4A (Homo sapiens) (O75164 whole entry, looked up, the tested form may be a part): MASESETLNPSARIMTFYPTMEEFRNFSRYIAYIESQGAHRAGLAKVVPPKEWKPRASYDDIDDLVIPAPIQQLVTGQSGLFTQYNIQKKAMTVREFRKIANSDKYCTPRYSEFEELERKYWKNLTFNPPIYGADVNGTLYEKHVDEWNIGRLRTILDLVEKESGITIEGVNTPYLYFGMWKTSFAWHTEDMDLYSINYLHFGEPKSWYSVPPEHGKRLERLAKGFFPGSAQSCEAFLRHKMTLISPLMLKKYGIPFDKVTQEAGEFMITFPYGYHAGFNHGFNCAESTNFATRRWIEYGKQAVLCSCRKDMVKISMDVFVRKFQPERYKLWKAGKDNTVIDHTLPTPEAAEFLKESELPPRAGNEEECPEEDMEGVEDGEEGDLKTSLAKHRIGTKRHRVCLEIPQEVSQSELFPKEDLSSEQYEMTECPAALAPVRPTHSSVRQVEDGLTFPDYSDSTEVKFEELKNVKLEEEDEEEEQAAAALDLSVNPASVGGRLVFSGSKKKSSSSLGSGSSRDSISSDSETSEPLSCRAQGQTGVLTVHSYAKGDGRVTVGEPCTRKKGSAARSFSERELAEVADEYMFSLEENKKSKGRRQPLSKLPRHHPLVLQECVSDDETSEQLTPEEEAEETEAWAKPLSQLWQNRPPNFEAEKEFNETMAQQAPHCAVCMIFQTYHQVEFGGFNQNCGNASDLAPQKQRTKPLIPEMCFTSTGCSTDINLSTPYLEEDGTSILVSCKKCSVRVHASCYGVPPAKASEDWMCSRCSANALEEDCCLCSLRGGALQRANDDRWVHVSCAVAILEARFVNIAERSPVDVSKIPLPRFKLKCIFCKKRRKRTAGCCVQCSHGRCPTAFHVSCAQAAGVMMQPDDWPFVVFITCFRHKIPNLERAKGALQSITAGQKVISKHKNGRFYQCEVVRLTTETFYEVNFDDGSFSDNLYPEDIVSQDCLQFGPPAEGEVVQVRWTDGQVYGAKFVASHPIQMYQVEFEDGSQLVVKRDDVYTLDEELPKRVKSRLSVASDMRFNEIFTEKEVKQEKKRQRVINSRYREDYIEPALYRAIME

| Structure (SMILES) | Potency |
| --- | --- |
| Cc1ccc(S(=O)(=O)N2CCC(C(=O)N3CCCCCCC3)CC2)cc1 | inactive |
| CCN(C(=O)CN1CCN(Cc2ccccc2)CC1)c1c(N)n(Cc2ccccc2)c(=O)[nH]c1=O | 12.6 µM (active) |
| CCCN(CCC)C(=O)C1CCCN(c2ncnc3c2nc2n3CCCCC2)C1 (centres undefined) | inactive |
| CCOC(=O)c1ccc(NC(=O)C2CC(=O)NC(=Nc3ccc(C)c(C)c3)S2)cc1 (centres undefined) | inactive |
| Cc1ccc(NC(=O)CSc2nc3c([nH]c4ccccc43)c(=O)n2-c2ccccc2)c(C)c1 | inactive |
| O=C(c1cc(-c2ccc(F)cc2)on1)N1CCN(c2ccc(F)cc2)CC1 | inactive and 28.2 µM (active) |
| Cc1ccc(NC(=O)Cn2nnc3sc4c(c3c2=O)CCC(C)C4)cc1 (centres undefined) | inactive |
| COc1ccc(/C=C(\C#N)C(=O)NCCCn2ccnc2)cc1 | inactive |
| O=C(Nc1ccccc1Br)c1cc(CN2CCCC2)on1 | inactive |
| CC(O)c1ccc(OCCN(C)c2ccccn2)cc1 (centres undefined) | inactive |
| O=C1/C(=C/c2coc3ccc(O)cc3c2=O)SC(=S)N1c1ccccc1 | inactive |
| Fc1ccccc1Oc1ncnc2c1oc1ccccc12 | inactive |
| Cc1cccc(C)c1NC(=O)CSc1nc2c([nH]1)c(=O)n(C)c(=O)n2C | inactive |
| COc1ccc(-c2c(C)nn3c(N4CCC(C(=O)NCCC(C)C)CC4)cc(C)nc23)cc1OC | inactive |
| COc1cc(OC)cc(C(=O)NCCCn2ccnc2)c1 | inactive |
| CCCn1c(C)cc(-c2csc(NC(=O)CCc3nc4ccccc4c(=O)[nH]3)n2)c1C | inactive |
| CCCCS(=O)(=O)c1oc(-c2cccs2)nc1S(=O)(=O)c1ccccc1 | inactive |
| Cc1noc(C)c1-c1ccc2ncnc(NCc3ccc(F)c(F)c3)c2c1 | inactive |
| COc1ccc(OC)c(CCNC(=O)c2nn(C)c3c2CS(=O)(=O)c2ccccc2-3)c1 | inactive |
| CCOC(=O)N1CCN(CCC(=O)Nc2cc(OC)ccc2OC)CC1 | inactive |
| O=C(COC(=O)c1ccccc1F)Nc1cc(S(=O)(=O)N2CCOCC2)ccc1N1CCCC1 | inactive |
| OC(COCc1ccco1)CN1CCN(c2ccccc2)CC1 (centres undefined) | 2.51 µM (active) |
| Cc1ccc(OCC(=O)OCc2cc(=O)n3nc(C4CC4)sc3n2)cc1C | inactive |
| CCc1cc2c(cc3c(=O)n(CC(=O)N4CCN(c5cc(Cl)ccc5C)CC4)nc(CC)n32)s1 | inactive |
| Cc1ccc(C(=O)NCCc2nnc(SCC(=O)Nc3cccc(C(=O)O)c3)n2C)cc1 | inactive |
| CCN1CCN(CCNC(=O)c2ccc(/C=C3/Sc4ccccc4N(Cc4cccc(C)c4)C3=O)cc2)CC1 | 50.1 µM (active) |

| Structure (SMILES) | Potency |
| --- | --- |
| CCCCN(C(=O)C1CCC1)c1c(N)n(Cc2ccccc2)c(=O)[nH]c1=O | inactive |
| COC(=O)c1c(NC(=O)CCCOc2ccccc2)sc2c1CCC(C)C2 (centres undefined) | inactive |
| CCNC(=O)CC1C(=O)N(c2ccc(F)cc2)C(=O)N1Cc1ccc(C)cc1 (centres undefined) | inactive |
| CCN(CC)CCNC(=O)Cn1ncc2c3ccccc3n(Cc3ccccc3C)c2c1=O | inactive |
| COc1ccc(/C=C2/C(=O)N(c3ccccc3)N=C2C)c(OC)c1 | 15.8 µM (active) |
| CCN1C(=O)[C@@H]2[C@@H](c3ccc(-c4ccc(OC)cc4)c(OC)c3)N3CCC[C@@]3(C(=O)OC)[C@@H]2C1=O | inactive |
| CCCCc1ccc(NC(=O)NCc2cccnc2)cc1 | inactive |
| CCCCNC(=O)C1CCC(CNS(=O)(=O)c2ccc(NC(C)=O)cc2)CC1 (centres undefined) | inactive |
| Fc1ccccc1/C=N/n1c(-c2cccnc2)n[nH]c1=S | 3.98 µM (active) |
| CCOCCn1ccc2c(OCC(=O)NCc3ccc(C)cc3)cccc2c1=O | inactive |
| O=C(Cn1cnc2c(OCc3ccccc3)ncnc21)NCc1nc2ccccc2[nH]1 | 56.2 µM (active) |
| COC(=O)C1=C(C)N(c2ccc(C)cc2)/C(=C/c2ccc(O)cc2)C1=O | inactive |
| CCOc1ccc2nc(N3CCC(C(=O)Nc4cc(C)ccc4C)CC3)sc2c1 | inactive |
| CSc1ccccc1NC(=O)CCS(=O)(=O)c1nc(-c2cccs2)cc(C(F)(F)F)n1 | 22.4 µM (active) |
| COc1ccc(CCNC(=O)Cn2c(=O)n(-c3ccccc3)c(=O)c3c(C)c(C)sc32)cc1OC | inactive |
| COc1cccc(N2CC(NC(=O)/C=C\c3ccccc3)CC2=O)c1 (centres undefined) | inactive |
| O=C(Nc1ccc(OC(F)(F)F)cc1)c1cc2c(=O)n3ccccc3nc2s1 | inactive |
| CN(Cc1ccccc1)C(=O)c1cn(C)c2ccc(S(=O)(=O)N(C)C3CCCCC3)cc2c1=O | inactive |
| O=C(C1CCCN(S(=O)(=O)c2ccc([N+](=O)[O-])cc2)C1)N1CCCCC1 (centres undefined) | inactive |
| S=c1[nH]nc(COc2ccccc2)n1-c1ccccc1 | 12.6 µM (active) |
| Cc1ccc(CNCc2ccc3c(c2)OCO3)c(C)c1 | 39.8 µM (active) |
| CCn1c2ccccc2c2nnc(SCC(=O)O)nc21 | inactive |
| O=C(NCC(c1ccco1)S(=O)(=O)c1cccs1)c1ccc(F)cc1 (centres undefined) | inactive |
| O=C(NCc1ccccc1)c1cccc(NC(=O)N2CCSc3ncccc32)c1 | inactive |
| Cc1ccc2nc(/C(C#N)=C/c3ccccc3F)[nH]c2c1 | inactive |
| COc1ccc([C@H]2CC(=O)C=C(c3ccc(CO)cc3)C2)cc1 | 28.2 µM (active) |

| Structure (SMILES) | Potency |
| --- | --- |
| Cc1cccc(CSc2nc3ccncc3n2Cc2ccc(C(=O)O)cc2)c1 | inactive |
| O=C(COc1ccc(Cl)cc1)Nc1ccc2c(c1)OCO2 | inactive |
| Cc1cccc(-c2nc(SCc3ccc(Br)cc3)n3[nH]c(=O)cc3n2)c1 | inactive |
| COc1ccc(N2CCN(C(=O)C3CCN(C(=O)c4ccccc4Cl)CC3)CC2)cc1 | inactive |
| COc1cc(C(=O)N2CCC(c3ccncc3)CC2)cc(OC)c1OC | inactive |
| CCCCCCC1(C)NC(c2ccc3c(c2)OCO3)=CC(c2ccccc2O)N1 (centres undefined) | inactive |
| O=C(Cn1nnc(-c2ccc3c(c2)OCO3)n1)NCc1ccco1 | inactive |
| CCCn1c(=N)c(C(=O)NCc2ccccc2)cc2c(=O)n3cccc(C)c3nc21 | inactive |
| COc1ccc(Cl)cc1NC(=O)Cn1c(=O)c2ccccc2n2nncc12 | inactive |
| Cc1ccccc1-c1nc2scc(CCNC(=O)C(=O)Nc3ccc(F)cc3F)n2n1 | inactive |
| O=[N+]([O-])c1ccccc1/C=C/CN1CCC(O)CC1 | 8.91 µM (active) |
| COc1ccc(C)cc1NC(=O)C(=O)NCCc1sc(-c2cccc(C)c2)nc1C | inactive |
| CC1Cc2cc(/C(O)=C3\C(=O)C(=O)N(Cc4cccnc4)C3c3ccccc3F)ccc2O1 (centres undefined) | inactive |
| O=C(O)c1cscn1 | 4.47 µM (active) |
| O=C(NCc1ccc2c(c1)OCO2)C12CC3CC(CC(C3)C1)C2 | inactive |
| CCC(C)c1ccc2oc(-c3ccc(NC(=O)c4cc5ccccc5o4)cc3)nc2c1 (centres undefined) | inactive |
| COc1cccc(C(=O)NC2CCN(C#N)CC2)c1 | inactive |
| O=S(=O)(c1ccc(Br)cc1)c1nnn2c1nc(NC1CCCCCC1)c1sccc12 | inactive |
| CCc1ccc(S(=O)(=O)Nc2ccc(C)c(NS(C)(=O)=O)c2)cc1 | inactive |
| CN1CCN(CCC(=O)N/N=C/C=C2\N(C)c3ccccc3C2(C)C)CC1 | inactive |
| CCC(C)(C)n1nnnc1C(c1ccc(OC)c(OC)c1)N1CCN(C(=O)c2ccco2)CC1 (centres undefined) | 79.4 µM (active) |
| COCc1c(N)c(C)nc(Cl)c1C#N | 11.2 µM (active) |
| CCc1ccc(NC(=O)CN2C(=O)C(c3ccccc3)=NC23CCCCCC3)cc1 | inactive |
| COc1ccc(C2/C=C\CN(Cc3ccco3)C(C)C(=O)N2Cc2ccc(F)cc2)cc1 (centres undefined) | inactive |
| Cn1c(Nc2ccccc2)cc(=O)n(C)c1=O | inactive |
| CCOc1cccc2c1N[C@@H](c1ccc(C(=O)O)cc1)[C@H]1CC=C[C@@H]21 | 22.4 µM (active) |

| Structure (SMILES) | Potency |
| --- | --- |
| CCOc1ccc(NC(=O)Cn2c(=O)n(CCCC(=O)NCc3ccc4c(c3)OCO4)c(=O)c3ccccc32)cc1 | inactive |
| COc1ccc(C/C(C)=N/NC(=O)c2cc(C)oc2C)cc1 | inactive |
| COc1ccc(-n2cnc3cc(NCc4ccco4)ccc32)cc1 | 50.1 µM (active) |
| COc1ccc(CNC(=O)Cn2nnc(-c3ccc(S(C)(=O)=O)cc3)n2)cc1 | inactive |
| COc1ccc(OCC(=O)Nc2cccc(C(=O)OCc3cc(=O)n4nc(C)sc4n3)c2)cc1 | inactive |
| Cc1ccccc1OCCSc1nc2ccc(NC(=O)c3ccco3)cc2s1 | inactive |
| S=c1[nH]nc(-c2cc(-c3ccsc3)n[nH]2)n1-c1ccccc1 | 44.7 µM (active) |
| COc1ccc(C(=O)Nc2cccc(C(=O)OCc3cc(=O)n4c5c(sc4n3)CCCC5)c2)cc1 | inactive |
| C/C(=N\Nc1cccc(C(=O)O)c1)c1ccc2c(c1)Nc1ccccc1S2 | 56.2 µM (active) |
| Cc1ccc(NC(=O)CCN2C(=O)c3ccccc3C2=O)cc1C | inactive |
| CCOC(=O)c1[nH]c(C)c(CCC(=O)N2CCN(c3ccccc3)CC2)c1C | inactive |
| COc1cc(NC(=O)c2cc(C3CC3)nc3c2c(C)nn3-c2ccccc2)cc(OC)c1 | inactive |
| Cc1ccsc1CN(C(=O)c1oc2ccc(Br)cc2c1C)C1CCS(=O)(=O)C1 (centres undefined) | inactive |
| O=C(Nc1cc(C(F)(F)F)ccc1Cl)c1ccc2c(c1)CCN2S(=O)(=O)c1ccccc1 | inactive |
| Cc1cc(/C=C2/NC(=O)NC2=O)c(C)n1-c1cccnc1 | inactive |
| O=C(CN1CCCCCC1)Nc1ccc(Cl)cc1F | inactive |
| O=C(CC1SC(N2CCOCC2)=NC1=O)Nc1ccccc1F (centres undefined) | inactive |
| Cc1nn(-c2ccc(N3CCCCC3)nn2)c(C)c1CCC(=O)NCc1ccc(F)cc1 | inactive |
| Oc1c(C(c2ccccc2Cl)N2CCOCC2)sc2nc(-c3ccco3)nn12 (centres undefined) | inactive |
| CC(C(=O)NC1CCS(=O)(=O)C1)N1C(=O)/C(=C/c2ccc(Cl)cc2)SC1=S (centres undefined) | 56.2 µM (active) |
| Cc1ccccc1CSc1nc2c([nH]c3ccccc32)c(=O)n1C | inactive |
| COc1ccc(CNC(=O)C2=Cc3cccc(OC)c3OC2)cc1OC | inactive |
| O=C1CCc2cc(S(=O)(=O)Nc3cccc(Oc4ccccc4)c3)ccc2N1 | inactive |
| O=C(CN1C(=O)CCn2nc(-c3ccccc3)cc21)NCc1ccccc1 | inactive |
| COc1ccc(CCNC(=O)c2ccc(-n3c(C)cc4c3CCCC4)cc2)cc1OC | inactive |
| CCOC(=O)c1ccc(CSc2nnc3cc(C)c4ccccc4n23)cc1 | inactive |
